Assay results as given in PubChem BioAssay AID1210 (NMMLSC, 2008).
Activity calls are given as the source filed them.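 Rule for the calls: active = blocks over 70% of labeled estradiol binding at 10 µM, or over a set limit at 100 nM; inactive = the rest.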

Biological target: Estrogen receptor beta (Homo sapiens) (UniProt Q92731)
Test: ERbeta ligand binders by competition, primary screen, cell-based, Cos7 ERbeta-GFP, flow cytometry (AID 1210);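 note: 0% = DMSO vehicle wells and 100% = complete loss of labeled estradiol signal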
Conditions: fluorescent estrogen binding, stronger effect = higher value
[1] = ligand binding inhibition, at 0.1 µM

Estrogen receptor beta (Homo sapiens), sequence (Q92731 whole entry, looked up): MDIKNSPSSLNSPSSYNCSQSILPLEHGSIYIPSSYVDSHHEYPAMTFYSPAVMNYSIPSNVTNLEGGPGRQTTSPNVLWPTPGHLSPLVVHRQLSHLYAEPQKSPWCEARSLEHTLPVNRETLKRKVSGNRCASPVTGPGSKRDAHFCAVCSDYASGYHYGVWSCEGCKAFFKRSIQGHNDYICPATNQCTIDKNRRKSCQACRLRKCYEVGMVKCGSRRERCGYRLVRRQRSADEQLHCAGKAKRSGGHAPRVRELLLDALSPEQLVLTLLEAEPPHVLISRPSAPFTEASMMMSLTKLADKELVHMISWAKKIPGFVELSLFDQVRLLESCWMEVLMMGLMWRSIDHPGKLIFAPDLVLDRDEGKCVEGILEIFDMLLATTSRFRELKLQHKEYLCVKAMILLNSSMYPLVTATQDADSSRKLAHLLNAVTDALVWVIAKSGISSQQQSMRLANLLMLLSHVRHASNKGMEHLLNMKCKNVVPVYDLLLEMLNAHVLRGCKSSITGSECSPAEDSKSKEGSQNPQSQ

Structure (SMILES) | inhibition (at 10 µM) | inhibition [1] [%]
CCC(=O)Oc1ccc(/C(CC)=C(\CC)c2ccc(OC(=O)CC)cc2)cc1 | 68% (active) | 80
CCN1CCN(Cc2c(O)c(Cl)cc3c(C)cc(=O)oc23)CC1 | 31% (inactive) | 8
COc1cccc2cc3c(=O)n(-c4ccccc4)nc-3oc12 | 70% (inactive) | 12
CCOc1ccc2nc(NC(=O)CCC(=O)c3cccs3)sc2c1 | 29% (inactive) | 33
CCc1ccc(NC(=O)c2noc3c2CCC3)cc1 | 8% (inactive) | 22
Cn1c(-c2ccc3nc(N)sc3c2)nc2cc(N)ccc21 | 68% (inactive) | 17
O=S(=O)(NCc1csc(-c2cccnc2)n1)c1ccc(Cl)s1 | 31% (inactive) | 19
CCSc1nnc(NC(=O)C2Cc3ccccc3CN2C(=O)c2ccco2)s1 (stereo not given) | 45% (inactive) | 34
CC(=O)c1ccc2c(c1)C1C=CCC1C(C(=O)O)N2 (stereo not given) | 19% (inactive) | 6
CCCCCCNC(=O)c1cc(-c2ccco2)nc2ccccc12 | 92% (active) | 2
COc1cccc2sc(Nc3nnc(-c4ccc(F)cc4)o3)nc12 | 33% (inactive) | 17
Cc1ccc(C)c(/C(O)=C2/C(=O)C(=O)N(CCN3CCOCC3)C2c2ccco2)c1 (stereo not given) | 23% (inactive) | 17
CN(c1ccccc1C(=O)O)S(=O)(=O)c1ccc2c3c(cccc13)C(=O)N2 | 0% (inactive) | 6
COC(=O)c1ccccc1NC(=O)c1noc2c1CCC2 | 38% (inactive) | 26
COc1ccc2[nH]c3c(c2c1)CCn1c-3nc2ccccc2c1=O | 16% (inactive) | 36
